Experimental findings from PubChem BioAssay (EPA / NIEHS) are described below.

Assay [1] in a line: ACEA_AR_antagonist_AUC_viability: ACEA Biosciences xCELLigence Real-Time Cell Analysis on Androgen Receptor Antagonism for Viability (AID 2283776).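 Further: 22Rv1 human prostate cancer cells growing on impedance electrode plates; hits lower the growth signal relative to DMSO meaning cytotoxicity.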 The procedure, abridged: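 Viability endpoint from label-free cell-index monitoring: 22Rv1 cultures treated with an eight-point 1:4 dilution series starting at 100 uM final, AUC at 80 h fitted against DMSO.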
Assay [2] can be described thus: ACEA_ER_AUC_viability: ACEA Biosciences xCELLigence Real-Time Cell Analysis on Estrogen Receptor Agonism for Viability (AID 2283782).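 Further: hit means loss of impedance signal meaning reduced cell growth or viability.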 The method, boiled down: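 Continuous-exposure impedance cell analysis uses T-47D cells in charcoal-stripped serum, eight 1:4 dilutions topping at 100 uM final, biological duplicate. Area under the growth curve at 80 h is fitted against DMSO baseline.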

Assay [3] in a line: ACEA_AR_agonist_AUC_viability: ACEA Biosciences xCELLigence Real-Time Cell Analysis on Androgen Receptor Agonism for Viability (AID 2283775).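 On AC50: viability read 80 hours after compound addition.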 The procedure, abridged:
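Viability endpoint from xCELLigence impedance in 22Rv1 prostate cells at 80 h. Eight-point series, 100 uM maximum final.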

Assay [4] addresses AR (gene 367) (UniProt P10275). In words: ACEA_AR_antagonist_80hr: ACEA Biosciences xCELLigence Real-Time Cell Analysis on Androgen Receptor Antagonism for Proliferation (AID 2283787).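 Further: 22Rv1 human prostate cancer cells with growth followed by electrical impedance; hits lower the impedance growth signal relative to DMSO.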 The procedure, abridged: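 Using 22Rv1 cells held in assay medium, we dosed compounds (100 uM maximum final, 1:4 serial, eight points, 0.5% DMSO at top) and recorded cell-electrode impedance; the 80 hr timepoint was analyzed against DMSO.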

Records with an inconclusive call do not appear. Activity calls are given as the source filed them. How the source made its calls: active means hit-call score of the fitted dose curve at least 0.9, where 1 is the maximum; inconclusive means response in the unintended direction; inactive means score below 0.9.

Chain of AR (gene 367) (P10275 whole entry, looked up): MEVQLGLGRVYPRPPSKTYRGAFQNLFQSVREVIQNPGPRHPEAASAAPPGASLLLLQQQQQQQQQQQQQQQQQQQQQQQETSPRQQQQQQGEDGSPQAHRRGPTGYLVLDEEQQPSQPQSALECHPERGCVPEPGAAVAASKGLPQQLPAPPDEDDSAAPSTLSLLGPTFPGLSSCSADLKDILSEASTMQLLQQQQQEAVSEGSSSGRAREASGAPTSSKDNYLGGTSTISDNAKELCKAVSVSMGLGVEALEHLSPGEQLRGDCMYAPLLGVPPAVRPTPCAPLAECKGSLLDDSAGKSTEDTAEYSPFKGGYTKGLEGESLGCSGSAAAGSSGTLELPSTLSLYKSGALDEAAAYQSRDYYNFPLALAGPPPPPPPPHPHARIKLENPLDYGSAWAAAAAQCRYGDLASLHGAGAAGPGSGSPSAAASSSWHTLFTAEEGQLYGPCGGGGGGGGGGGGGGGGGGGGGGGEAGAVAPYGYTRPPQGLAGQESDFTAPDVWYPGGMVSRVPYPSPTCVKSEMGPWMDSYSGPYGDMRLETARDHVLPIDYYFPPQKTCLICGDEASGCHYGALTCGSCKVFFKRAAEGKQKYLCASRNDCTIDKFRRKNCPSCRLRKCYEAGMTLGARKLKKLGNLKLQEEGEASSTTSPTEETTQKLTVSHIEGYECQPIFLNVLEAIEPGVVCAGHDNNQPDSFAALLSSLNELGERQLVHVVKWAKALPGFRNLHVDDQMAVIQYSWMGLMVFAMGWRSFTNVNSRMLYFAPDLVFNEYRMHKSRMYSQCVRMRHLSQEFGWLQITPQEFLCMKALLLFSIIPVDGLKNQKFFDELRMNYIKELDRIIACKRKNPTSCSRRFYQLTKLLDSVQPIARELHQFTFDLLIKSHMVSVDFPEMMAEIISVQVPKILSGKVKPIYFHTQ

For the compound `C=CC#N`, the outcome in assay [1] and in assay [2] was inactive. On to `CNC`, for which, in assay [1], the call was inactive. Consider `Cc1ccccc1C(=O)Nc1cccc(OC(C)C)c1`, for which the compound was classed as inactive in assay [3], in assay [1] and in assay [4]. On to `O=C(O)C(F)(F)C(F)(F)C(F)(F)C(F)(F)C(F)(F)C(F)(F)C(F)(F)C(F)(F)C(F)(F)C(F)(F)F`, for which the half-maximal activity concentration (AC50) in assay [3] was 36 µM (active). The result in assay [1] and in assay [2] was inactive.

`CCc1ccccc1C`: the call in assay [2] was inactive. For the compound `COC(=O)c1sccc1S(=O)(=O)NC(=O)Nc1nc(C)nc(OC)n1`, the result in assay [1] and in assay [2] was inactive. For `CC1CCCCC1NC(=O)Nc1ccccc1` (configuration not stated), the AC50 in assay [2] is 26.2 µM (active). With `O=C(c1ccccc1)C(Cl)Cl`, the AC50 in assay [2] was 22.6 µM (active).

Take `COP(=S)(OC)Oc1ccc(S(=O)(=O)N(C)C)cc1`: the compound was called inactive in assay [2]. Regarding `CCCCCCCCCCCCCCCC[n+]1ccccc1`, in assay [2], the AC50 is 5.69 µM (active). Turning to `C(=NC1CCCCC1)=NC1CCCCC1`, the AC50 in assay [2] is 28.6 µM (active). As to `O=C(CCl)CCl`, in assay [2], the AC50 was 62.7 µM (active). Same read-out and setting: next, `C[C@H]1O[C@@H](O[C@H]2[C@@H](O)C[C@H](O[C@H]3[C@@H](O)C[C@H](O[C@H]4CC[C@@]5(C)[C@H](CC[C@@H]6[C@@H]5CC[C@]5(C)[C@@H](C7=CC(=O)OC7)CC[C@]65O)C4)O[C@@H]3C)O[C@@H]2C)C[C@H](O)[C@@H]1O`: 0.159 µM (active); `COc1ccc(OC)c(C=O)c1`: 50 µM (active). As to `COc1ccccc1OC`, the compound was called inactive in assay [2]. For the compound `O=P(O)(O)c1ccccc1`, the result in assay [2] was inactive. With `COS(=O)(=O)c1ccc(C)cc1`, the compound was classed as inactive in assay [2].

As to `Clc1ccc(COC(Cn2ccnc2)c2ccc(Cl)cc2Cl)cc1` (configuration not stated), the AC50 in assay [1] is 7.1 µM (active); in assay [2], 21.5 µM (active); in assay [4], 8.61 µM (active). `CCOP(=S)(OCC)SCCS(=O)(=O)CC`: the AC50 in assay [2] was 57.6 µM (active).
